HttQ103 aggreg – inhibitors of mutant huntingtin aggregate formation in PC12 cells; PC12 HttQ103-GFP aggregates, Acumen cytometry, 40 h; Potency, µM (titrated, usually from 46.1 µM), without a hit: at the highest dose activity change, negative = inhibition, most hits filed as inhibitors; 220,000 compounds, 1.1% hits; active = well fitted curve in the direction sought with a large enough effect; inconclusive = small, poorly fitted or top-dose-only effect, or another doubt; inactive = no such curve, though single readings can be large; an effect the other way counts as inactive or inconclusive; also: % is scaled to controls: 0 for no effect and ±100 for the full control effect; nearly all actives have a fitted effect of over 60% in size
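Ecdysone-promoter PC12 model expressing HTT exon 1 Q103 fused to GFP, induced by tebufenozide at 100 nM final. Compounds titrated; aggregates sized 1–25 µm scored on a 488 nm laser cytometer.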
ALDH1A1 block – ALDH1A1 (human) enzyme inhibition; Potency, µM (highest dose often 75.3 µM), for the others: at the top dose activity, negative = inhibition, actives largely listed as inhibitors; Purified ALDH1A1, NADH fluorescence, propionaldehyde substrate; AID 1030; 220,000 compounds, 7.3% hits; P00352;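 also: plate controls were no enzyme wells and a reference inhibitor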
Target sequence (P00352 whole entry, looked up): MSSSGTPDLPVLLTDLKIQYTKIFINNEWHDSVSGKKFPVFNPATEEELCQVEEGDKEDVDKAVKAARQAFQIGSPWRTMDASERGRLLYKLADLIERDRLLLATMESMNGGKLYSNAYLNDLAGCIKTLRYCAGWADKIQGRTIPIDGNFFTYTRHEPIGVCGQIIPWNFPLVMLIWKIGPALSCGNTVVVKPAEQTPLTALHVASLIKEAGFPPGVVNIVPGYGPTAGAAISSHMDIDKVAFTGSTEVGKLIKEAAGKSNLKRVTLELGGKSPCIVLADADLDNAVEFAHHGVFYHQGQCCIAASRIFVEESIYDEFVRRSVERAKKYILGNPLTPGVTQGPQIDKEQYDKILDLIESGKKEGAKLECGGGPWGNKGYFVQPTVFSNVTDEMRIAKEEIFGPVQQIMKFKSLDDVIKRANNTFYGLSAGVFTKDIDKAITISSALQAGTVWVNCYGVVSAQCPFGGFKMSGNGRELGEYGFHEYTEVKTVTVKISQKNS
HTT ATP protect – Huntington cell model cytoprotection by ATP luminescence; Potency, µM (top dose mostly 56.4 µM), inactives show cytoprotection (ATP increase), most hits filed as activators; 230,000 compounds, 0.14% hits; PC12 HTT-Q103 induced, cytoprotection, ATP luminescence, 40 h; active = well fitted curve in the direction sought with a large enough effect; inconclusive = small, poorly fitted or top-dose-only effect, or another doubt; inactive = no such curve, though single readings can be large; an effect the other way counts as inactive or inconclusive; also: % of control where 0% means no effect; nearly all actives have a fitted effect of over 45% in size
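Huntington model: PC12 line, ecdysone-inducible HTTQ103 exon1–GFP, tebufenozide 100 nM. Test articles in a dose series. Endpoint luminescence from cellular ATP.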
HPGD block – HPGD (human) dehydrogenase inhibition. P15428. purified HPGD, NADH fluorescence kinetic, PGE2 substrate. Potency, µM, without a hit: at the top dose activity change, negative = inhibition, most hits filed as inhibitors. 150,000 compounds, 4.3% hits. AID 894; also: % is scaled to controls: 0 for no effect and ±100 for the full control effect
Target sequence (P15428 whole entry, looked up): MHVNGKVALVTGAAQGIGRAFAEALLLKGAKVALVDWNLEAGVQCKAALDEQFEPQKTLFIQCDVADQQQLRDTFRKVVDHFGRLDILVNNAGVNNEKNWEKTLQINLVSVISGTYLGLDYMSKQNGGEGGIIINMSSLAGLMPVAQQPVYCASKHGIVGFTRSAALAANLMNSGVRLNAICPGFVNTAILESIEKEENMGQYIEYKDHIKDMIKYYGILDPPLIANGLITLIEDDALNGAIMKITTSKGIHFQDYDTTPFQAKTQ
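20 nM HPGD preincubated 15 min at room temperature with compound in 50 mM Tris-HCl pH 8, 0.01% Tween 20. Started with 1 mM NAD+ and 30 uM prostaglandin E2; NADH fluorescence (360/450 nm) read 5 times over 30-s intervals, last minus first.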
JMJD2E inh – inhibitors of human JMJD2E histone demethylase | B2RXH2 | JMJD2E catalytic domain, FDH-coupled NADH fluorescence (FDH is formaldehyde dehydrogenase) | Potency, µM (doses to about 57.1 µM), for inactives: at the highest dose activity change, negative = inhibition, usual class: inhibitors | 230,000 compounds, 1.6% hits;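 also: 0% = wells with enzyme and -100% = buffer wells without enzyme; nearly all actives have a fitted effect of over 50% in size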
Lamin A splicing – changes lamin A minigene splicing in HeLa cells; Potency, µM (series often up to 46.1 µM), for inactives: at the top dose ratio change, negative = inhibition, hits mostly inhibitors; 200,000 compounds, 0.01% hits; HeLa LMNA splicing GFP/RFP minigene ratio, 48 h; AID 1487; active = well fitted inhibition curve with a large enough effect in the signal ratio, with a control signal flat, not every such curve was filed as active; inconclusive = small, poorly fitted or top-dose-only effect, or effect the other way, or a change in a side signal; the % refers to the signal ratio; also: % is scaled to controls: 0 for no effect and ±100 for the full control effect
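S3 HeLa cells stably expressing lamin A-EGFP splicing minigene plus DsRed2, 600 cells/well, 48 h compound exposure at 37C. Laser-scanning cytometry; analysed as GFP (500-530 nm)/RFP (575-640 nm) total intensity ratio; 0.5% DMSO vehicle.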
An asterisk follows results filed as active; ? = inconclusive; · = no result shown; ! = not active in a repeat; [ ] = another dose, or the depositor's remark. An excerpt weighted towards active compounds, which were near 9.2% of everything screened. Unless noted, calls follow the shape of the dose curve; as a rule, active = well fitted inhibition curve with a large enough effect (not every such curve was filed as active); inconclusive = small, poorly fitted or top-dose-only effect, or another doubt; inactive = no such curve, though single readings can be large or run the other way. Potency is read from the fitted curve at half-maximal effect.

SMILES	HttQ103 aggreg	ALDH1A1 block	HTT ATP protect	HPGD block	JMJD2E inh	Lamin A splicing
Cc1ccc(C)c(/C(O)=C2\C(=O)C(=O)N(CCCn3ccnc3)C2c2ccncc2)c1 (configuration not stated)	-16.2%	?	-10.8%[10 µM]	28.2µM*	-29.6%	7.0%
O=C(/C=C/c1ccc(Br)o1)NCCCN1CCOCC1	-4.9%	2µM*	-10.9%	·	?	·
O=C1Oc2ccccc2C(=O)C1C(CC(O)c1ccc(-c2ccc(Br)cc2)cc1)c1ccccc1 (configuration not stated)	-1.7%	·	-15.5%	·	·	·
CC(=O)NC(CC(C)C)C(=O)NC(=O)NCc1ccccc1 (configuration not stated)	9.8%	5.01µM*	-5.7%[10 µM]	-1.0%	1.4%	14.7%
Cc1cccc(Nc2nnc(SCc3cc(=O)n4cc(C)ccc4n3)s2)c1	-5.8%	-9.3%	20.6%[10 µM]	15.8µM*	-7.9%	3.4%
CCOC(=O)c1c(NC(=O)CSc2nnnn2-c2ccccc2)sc2c1CCC(C)C2 (configuration not stated)	?	-8.3%	-0.9%	-14.6%	-6.6%	11.7%
CCN1CCCc2cc(CN(CCN3CCOCC3)C(=S)Nc3ccccc3C)ccc21	-1.7%	22.4µM*	-54.1%	·	?	?
COc1ccccc1NC(=O)CSC1=Nc2ccccc2C2=NC(Cc3ccccc3)C(=O)N12 (configuration not stated)	·	·	·	·	·	-3.7%[46 µM]
Nc1c(N=Nc2ccc(-c3ccc(N=Nc4cc(S(=O)(=O)O)c5ccccc5c4N)cc3)cc2)cc(S(=O)(=O)O)c2ccccc12	-21.9%	25.1µM*	11.1%	15.8µM*	·	·
O=C(O)CNc1nc(-c2ccccc2)nc2c1oc1ccccc12	-26.4%[9.22 µM]	·	-15.3%[10 µM]	·	3.7%	·
Cc1ccc(C(=O)Nc2ccnc(-c3cccnc3)n2)cc1	-10.3%	0.0%	0.8%[10 µM]	·	-4.3%	?
C/C=C\C(=O)N(CC)c1ccccc1C	4.8%[20.6 µM]	2.2%[20.9 µM]	-14.5%[40.3 µM]	-13.7%	6.0%[25.5 µM]	?
O=C(c1cccnc1)N1CCN(Cc2cccc(Br)c2)CC1	?	10µM*	?	-10.9%	?	-4.5%
COC(=O)c1sccc1NC(=O)CN(C)NS(=O)(=O)c1ccc(Cl)cc1	-20.6%	2.51µM*	9.0%	-9.4%	1.2%	0.1%
C[C@@H]1c2ccccc2Cn2cc3c(c21)C(=O)c1cccc(OP(=O)(O)OCc2ccccc2)c1C3=O	·	11.7%[13.5 µM]	-15.4%[10 µM]	-25.8%	·	·
Cc1ccsc1/C=N/NC(=O)c1ccc([N+](=O)[O-])cc1	-9.5%	-9.8%	9.4%[10 µM]	·	9.8%	·
Cc1ccc(/C=C/C(=O)c2ccccc(=O)c2O)c(C)c1	?	-1.6%	·	-11.1%	28.2µM*	?
CCc1cc(C(=O)COc2ccccc2F)c(O)cc1O	?	?	-2.4%[1.9 µM]	31.6µM*	7.8%	?
COC(=O)[C@H](C)NC(=O)[C@@H](C)CO	·	9.5%[13.5 µM]	1.4%[10 µM]	·	·	·
COc1ccc(/C=C(\C#N)c2n[nH]c(Cn3cncn3)n2)cc1	6.3%	-1.8%	11.1%[10 µM]	·	-7.2%	5.5%[46 µM]
CC1CCN(c2ccc(NC(=O)Cc3ccccc3)cc2)CC1	5.0%[9.22 µM]	5.5%	9.5%[10 µM]	·	-8.3%	·
COc1ccc(C(=O)CCC(C)(C)[N+](=O)[O-])cc1OC	16.5%	8.91µM*	-5.0%[10 µM]	·	3.5%	5.2%[46 µM]
Cc1c(C(=O)N2c3ccccc3Sc3ccccc32)cccc1[N+](=O)[O-]	3.9%	2.6%	-0.2%[10 µM]	-14.2%	-1.3%	?
CCCCCCCCCS(=O)(=O)N/N=C/c1cccc([N+](=O)[O-])c1	2.1%	0.316µM*	12.2%	20µM*	-3.8%	?
CC1Oc2ccccc2C=C1/C=N/Nc1ccc(C(=O)O)cc1 (configuration not stated)	-10.6%[9.22 µM]	·	10.0%[10 µM]	·	?	·
SMILES	HttQ103 aggreg	ALDH1A1 block	HTT ATP protect	HPGD block	JMJD2E inh	Lamin A splicing
CCCCCCCC(=O)OC[C@H](CO)OC(=O)CCCCCCC	·	-6.2%	-9.9%	-9.5%	4.2%	·
COc1cccc(Cn2c(=O)cnc3cnc(Oc4cccc(Cl)c4)nc32)c1	·	?	4.4%	?	·	·
COc1ccc(/C=N/c2oc(C)c(C)c2C#N)c(OC)c1	-11.6%[9.22 µM]	12.6µM*	-4.5%[10 µM]	·	?	6.7%[46 µM]
CCOc1cc(N2CCOCC2)c(OCC)cc1NC(C)C(=O)N1CCN(CC)CC1 (configuration not stated)	23.3%	22.4µM*	-13.3%	·	26.6%	?
CCOc1cc(C(=O)CCC(=O)OCC(=O)N2c3ccccc3NC(=O)C2(C)C)ccc1O	3.0%	14.1µM*	14.3%	-9.6%	5.7%	15.0%
Cc1cccc(C#Cc2ccccc2)n1	·	-8.2%	-130.9%	?	12.6µM*!	?
COc1ccc(N(CC(=O)NCCC2=CCCCC2)S(=O)(=O)c2ccccc2)c(OC)c1	1.4%[9.22 µM]	?	-77.8%	·	-1.5%	10.6%[46 µM]
COc1cccc(C2C=C(c3ccc(Br)s3)Nc3ncnn32)c1OC (configuration not stated)	-4.1%	?	17.3%[10 µM]	-10.7%	?	?
CC(=O)Nc1nonc1-c1nnc(SCC(=O)Nc2cccc(C)c2C)n1-c1ccccc1	·	·	·	·	·	1.4%[46 µM]
O=C(NCC(c1ccc(Cl)cc1)N1CCCCC1)c1ccc(F)cc1 (configuration not stated)	·	·	·	·	·	-3.7%[46 µM]
Cc1ccccc1-n1c(-c2csc(C)c2C)n[nH]c1=S	?	?	·	-24.5%	-19.5%	-2.4%
COc1cccc2cc(C(=O)C3=C(O)C(=O)N(CCCN4CCOCC4)C3c3ccncc3)oc12 (configuration not stated)	·	·	-9.6%[0.074 µM]	·	·	·
CCOC(=O)c1nn(-c2ccccc2C)c(=O)c2c(N)scc12	3.8%	9.46µM*	-31.0%	·	?	-2.4%[9.22 µM]
NC(=O)c1ccccc1N/C=C/C(=O)c1ccc(Cl)cc1Cl	?	?	-87.3%	12.6µM*	?	-11.2%
CN(C(=O)CSc1nnc(-c2ccc(F)cc2)c2ccccc12)C1CCS(=O)(=O)C1 (configuration not stated)	?	?	12.7%[10 µM]	·	-0.5%	?

Source: PubChem BioAssay (National Center for Advancing Translational Sciences (NCATS))
